Screening results as filed in PubChem BioAssay.
The list is not random: actives were taken first. Their share in the collection is about 0.28%.
NPYLR7 agonist: agonists of mosquito NPYLR7 receptor, primary screen, cell-based, Aedes aegypti, calcium fluorescence, mosquito biting behavior; Aedes aegypti neuropeptide Y-like receptor 7 (NPYLR7); HEK293T NPYLR7/Galpha15, GCaMP6s calcium fluorescence; activation, % at 10 µM; 0.15% of 270,000 active; AID 1259423, 2018; in the data active means activation above about 40%;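 further: 0% = vehicle and 100% = reference agonist at the receptor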
mcGAS inh: cyclic GMP-AMP synthase inhibitors, mouse, primary biochemical chemiluminescence; recombinant cGAS, Kinase-Glo ATP depletion luminescence; AID 1259399, 2018; inhibition, % at 12.5 µM; 0.15% of 160,000 active;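 further: 0% = negative control wells and 100% = reference inhibitor with no enzyme activity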
hcGAS inh: Primary biochemical luminescence assay for human cyclic GMP-AMP synthase inhibitors; Q8N884; 0.081% of 290,000 active; AID 1259398, 2018; recombinant h-cGAS, ATP depletion, Kinase-Glo luminescence; inhibition, % at 12.5 µM;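 further: 0% = vehicle reaction and 100% = reaction without DNA for no activity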
Target sequence (Q8N884 whole entry, looked up): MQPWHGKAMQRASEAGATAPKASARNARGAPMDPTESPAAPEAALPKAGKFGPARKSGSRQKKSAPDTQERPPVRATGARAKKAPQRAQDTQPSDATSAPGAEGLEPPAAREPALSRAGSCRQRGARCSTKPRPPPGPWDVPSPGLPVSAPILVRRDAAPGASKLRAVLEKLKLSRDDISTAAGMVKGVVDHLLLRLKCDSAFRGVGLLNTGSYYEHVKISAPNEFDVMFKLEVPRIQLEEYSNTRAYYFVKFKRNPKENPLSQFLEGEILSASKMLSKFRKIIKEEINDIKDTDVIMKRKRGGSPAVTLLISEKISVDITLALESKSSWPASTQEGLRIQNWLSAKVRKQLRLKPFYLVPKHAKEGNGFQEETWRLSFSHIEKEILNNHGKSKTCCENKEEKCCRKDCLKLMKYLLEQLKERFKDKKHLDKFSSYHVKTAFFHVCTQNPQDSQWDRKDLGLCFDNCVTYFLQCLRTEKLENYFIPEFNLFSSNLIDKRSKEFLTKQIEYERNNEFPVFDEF
Numbers without * were called inactive; ! = not confirmed by another sample. Unless noted, no stated cut-off is given here; in the data, active means inhibition above about 40%; inactive means the rest.

COc1ccc(-c2coc3cc(O)ccc3c2=O)c(OC)c1O was read as NPYLR7 agonist -4, mcGAS inh -2 and hcGAS inh -2.
Screening NC(=O)N/N=c1\oc2ccccc2cc1-c1nc2ccccc2[nH]1 returned NPYLR7 agonist -2, mcGAS inh 48* and hcGAS inh -5.
`O=C(c1cccc(Cn2cccn2)c1)N1CCc2c([nH]c3ccccc23)C1c1ccccn1` (stereo unspecified) gave NPYLR7 agonist 2, mcGAS inh -9 and hcGAS inh -7.
COCCN(CC(=O)N1CC(=O)N(c2ccc(Cl)cc2)C1)C(=O)c1ccccc1C was read as NPYLR7 agonist 28, mcGAS inh -11 and hcGAS inh -1.
For CCOC(=NCCCN(C)C)NC(=O)c1ccco1 the results were NPYLR7 agonist 21, mcGAS inh -4 and hcGAS inh -3.
For COCc1cc(C)nc(OCC(=O)N/N=C\c2cc(I)c(O)c(I)c2)c1C#N the results were NPYLR7 agonist 1, mcGAS inh 58* and hcGAS inh 19.
`COc1ccc(Oc2nc3c(C)cccn3c(=O)c2/C=C(\C#N)c2nc3ccccc3s2)cc1` gave NPYLR7 agonist 21, mcGAS inh -5 and hcGAS inh -10.
Screening CCCCCCCCCCCCCCCC(=O)NCCO returned NPYLR7 agonist 5, mcGAS inh -3 and hcGAS inh -8.
Nc1nc2nc(Br)[nH]c2c(=O)[nH]1 was read as NPYLR7 agonist -3, mcGAS inh 12 and hcGAS inh 52*.
Screening c1ccc2c(-c3cc(NC4CCNCC4)nc4[nH]ccc34)n[nH]c2c1 returned NPYLR7 agonist 24, mcGAS inh -11 and hcGAS inh 19.
For CCOc1ccc(/C=C2N=C(/C=C/c3ccc(C)cc3)OC\2=O)cc1 the results were NPYLR7 agonist 0 and hcGAS inh -2.
`CN(C)C(C(=O)NC1CCC(n2cnnc2)CC1)c1ccc(F)cc1` (stereo unspecified) gave NPYLR7 agonist 0 and hcGAS inh 0.
O=C(Nc1cccc(-c2cccc(-c3ccc4c(c3)OCCO4)n2)c1)C1CCCCC1 was read as NPYLR7 agonist -7, mcGAS inh -6 and hcGAS inh -8.
COCc1c(Br)c(C)nc(OCC(=O)N/N=C\c2cc(I)c(O)c([N+](=O)[O-])c2)c1C#N was read as NPYLR7 agonist 7, mcGAS inh 83* and hcGAS inh 33.
CCOC(=O)C1CCCCN1C(=O)c1cc(COc2ccc(C)c(C)c2)on1 (stereo unspecified) was read as NPYLR7 agonist 8 and hcGAS inh 1.
Screening CCCCNC(=O)CCCCCNC(N)=O returned NPYLR7 agonist 55* and hcGAS inh -3.
Screening Clc1ccc2c(N3CCCNCC3)ccnc2c1 returned NPYLR7 agonist 2, mcGAS inh -18 and hcGAS inh -3.
Screening C=CCN1C=CC(=CC=C(C#N)C#N)C=C1 returned NPYLR7 agonist 72* and hcGAS inh -4.
`Cc1ccnc(SCc2cc(=O)c(OC(=O)COc3ccc(F)cc3)co2)n1` gave NPYLR7 agonist -16, mcGAS inh -1 and hcGAS inh 1.
For CCCCN(CC(=O)Nc1c(-c2ccccc2)c(C)nn1-c1ccccc1C)S(=O)(=O)c1ccc(F)cc1 the results were NPYLR7 agonist 48*, mcGAS inh -5 and hcGAS inh -2.
Cc1ncc(CO)c(C=NN=C2CC3CCC2(C)C3(C)C)c1O (stereo unspecified) was read as NPYLR7 agonist 0, mcGAS inh -9 and hcGAS inh -12.
For Oc1cc(O)c2c(c1)O[C@H](c1cc(O)c(O)c(O)c1)[C@H](O)C2 the results were mcGAS inh 25 and hcGAS inh 79*.
For O=C(c1cnccn1)N1CCc2[nH]c3c(Cl)cc(Cl)cc3c2C1 the results were NPYLR7 agonist 3, mcGAS inh 22 and hcGAS inh 18.
Screening O=c1oc2c(CN3CCN(CCO)CC3)c(O)ccc2cc1-c1ccccc1 returned NPYLR7 agonist 4, mcGAS inh -8 and hcGAS inh -8.
Screening Cc1nc(SCCO)c2c3c(sc2n1)CCCC3 returned NPYLR7 agonist -1, mcGAS inh 7 and hcGAS inh -5.
`Cc1cc(=O)n2[nH]c(C)c(-c3ccc(F)cc3)c2n1` gave NPYLR7 agonist 0 and hcGAS inh -1.
`Cc1cc(C)nc(SCc2cc(=O)c(OC(=O)Cc3cccc4ccccc34)co2)n1` gave NPYLR7 agonist -9, mcGAS inh 68* and hcGAS inh 12.
